NPC1 prom act – NPC1 promoter activation. actives 2.4% (n = 320,000). AID 485313. Huh7 NPC1 promoter luciferase reporter, 24 h. Potency, µM (series often up to 9.22 µM), without a hit: top-dose activation, hits mostly activators; note: % of control where 0% means no effect; nearly all actives have a fitted effect of over 60% in size
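Huh7 cells stably carrying NPC1 promoter–luciferase, plated in Opti-MEM with 10% FBS for 2 h, were exposed to compound in DMSO for 24 h at 37 °C; luciferase reagent was added for 10 min and luminescence read.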
ELG1 genotox – genotoxicity induction in ELG1-luciferase HEK293T cells; HEK293T ELG1-luciferase reporter, luminescence, 16 h; Potency, µM (top dose mostly 46 µM), inactives show at the highest dose activity change, positive = activation, most hits filed as activators; actives 1.3% (n = 330,000); AID 504466; note: % of control where 0% means no effect; nearly all actives have a fitted effect of over 60% in size
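DMSO vehicle served as control against compound-treated ELG1-luciferase HEK293T cells; exposure lasted 16 hr at 37 °C and 5% CO2, followed by ONE-Glo luminescence detection after 30 min.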
SMN2 splice up – SMN2 splice variant enhancement. HEK293 SMN2-luciferase splicing reporter, luminescence, 30-36 h. Potency, µM (highest dose often 46.1 µM), for the others: top-dose activity change, positive = activation, most hits filed as activators. actives 2.8% (n = 210,000); note: % of control where 0% means no effect; nearly all actives have a fitted effect of over 55% in size
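qHTS luciferase splicing reporter: luminescence rises when SMN2 exon 7 is included in transfected HEK293 cells. Compound exposure lasted 30-36 h at 37C, with 4.5 mM final sodium butyrate as control, followed by a ONE-Glo read.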
Luc counter – Kinase-Glo luciferase inhibition (counter-screen); Q27757; actives 0.28% (n = 200,000); Kinase-Glo luciferase, ATP luminescence, 8 min; Potency, µM (doses to about 38.3 µM), for the others: top-dose activity change, negative = inhibition, hits mostly inhibitors; note: % is set by controls: 0 for no effect and ±100 for the full control effect; nearly all actives have a fitted effect of over 60% in size
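Inhibition of Kinase-Glo luciferase light generation was assessed at 10 uM ATP in pH 7.2 imidazole buffer, with luminescence measured after eight minutes at ambient temperature.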
Rab9 prom act – activates the Rab9 promoter | Huh7 Rab9 promoter-luciferase reporter, luminescence, 24 h | Potency, µM (titrated, usually from 9.22 µM), for inactives: top-dose activation, negative = inhibition, usual class: activators | actives 2.8% (n = 320,000); note: % of control where 0% means no effect; nearly all actives have a fitted effect of over 60% in size
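Using Huh7 cells stably transfected with Rab9 promoter–luciferase, compounds were incubated 24 h at 37 °C, 5% CO2; luciferase luminescence was read 10 min after reagent addition.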
FLuc modulator – firefly luciferase modulation, counter-screen for miR-21 project. P08659. purified FLuc, Km substrates, luminescence inhibition. Potency, µM (series often up to 57.5 µM), inactives show at the highest dose activity change, negative = inhibition, usual class: inhibitors. actives 6.9% (n = 360,000);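 note: plate controls were vehicle for no effect and reference inhibitor for full effect; nearly all actives have a fitted effect of over 55% in size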
Target sequence (P08659 whole entry, looked up): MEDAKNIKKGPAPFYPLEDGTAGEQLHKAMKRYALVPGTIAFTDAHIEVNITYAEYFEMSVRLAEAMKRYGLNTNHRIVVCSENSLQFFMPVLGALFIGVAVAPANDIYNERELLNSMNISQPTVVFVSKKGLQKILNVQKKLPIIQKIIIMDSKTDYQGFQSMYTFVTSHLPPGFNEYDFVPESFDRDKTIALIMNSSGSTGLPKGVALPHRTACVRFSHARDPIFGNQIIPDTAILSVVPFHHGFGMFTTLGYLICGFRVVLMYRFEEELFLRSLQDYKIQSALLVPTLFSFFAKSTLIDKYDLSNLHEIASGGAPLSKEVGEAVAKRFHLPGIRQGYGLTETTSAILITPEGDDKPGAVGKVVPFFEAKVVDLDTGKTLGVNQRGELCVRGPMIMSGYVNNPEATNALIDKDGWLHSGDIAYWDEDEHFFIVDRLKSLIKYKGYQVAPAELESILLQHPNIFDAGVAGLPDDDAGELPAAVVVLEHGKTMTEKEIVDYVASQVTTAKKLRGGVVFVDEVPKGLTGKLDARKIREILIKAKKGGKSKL
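Purified P. pyralis luciferase, 10 nM final, with Km-level 10 uM D-luciferin and 10 uM ATP in 50 mM Tris acetate pH 7.5, 10 mM Mg acetate, 0.01% Tween-20, 0.05% BSA; 6-point qHTS titration about 60 µM downward; luminescence read.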
* hit, by the source's call; ? = inconclusive; / = not tested or not shown. Most compounds without a hit are left out; they make up all but 7.5% or so of the library. Calls come from the whole dose curve; as a rule, active = well fitted curve in the direction sought with a large enough effect; inconclusive = small, poorly fitted or top-dose-only effect, or another doubt; inactive = no such curve, though single readings can be large; an effect the other way counts as inactive or inconclusive. Potency is the fitted concentration of half-maximal effect.

SMILES	NPC1 prom act	ELG1 genotox	SMN2 splice up	Luc counter	Rab9 prom act	FLuc modulator
CCOc1cccc(C(=O)NC2=NCCS2)c1	0.63µM*	?	/	/	0.5µM*	12µM*
COc1ccc(CNC(=O)c2cnc3sc(N4CCOCC4)nn3c2=O)cc1	/	/	/	/	/	-6%
COc1ccc(C(=O)/C=C2/C(=O)Nc3ccccc32)c(OC)c1	1%	-5%	/	/	0%	8.5µM*
COc1ccccc1NC(=O)COc1ccc2ccccc2c1	2%	2%	/	/	1%	15µM*
Cc1ccc2oc(C(=O)N3CCC(C(N)=O)(N4CCCCC4)CC3)c(C)c2c1	-1%	-2%	/	/	0%	-1%
CC1CN(C(=O)CCC(=O)Nc2cc(F)ccc2F)c2ccccc2S1 (stereo unspecified)	/	/	/	/	/	-12%
CC(NC(=O)C(=O)N1CCCCC1)C(c1cccs1)N1CCN(c2ccccc2)CC1 (stereo unspecified)	0%	-2%	/	/	-1%	2%
Cc1ccc(C)c(S(=O)(=O)N2CCCOC2CNC(=O)C(=O)NC2CC2)c1 (stereo unspecified)	1%	1%	/	/	1%	1%
COc1ccc(C2=NN(c3ccccc3)C(c3ccc(OC)c(OC)c3)C2)cc1 (stereo unspecified)	27%	6%	/	/	?	?
CC(C)COc1cccc(-c2cc(C(=O)Nc3ccon3)c3ccccc3n2)c1	-2%	-19%	/	/	0%	?
Cn1cnnc1SCc1ccc(C(=O)N/N=C/c2cccs2)cc1	2%	11%	?	-2%	-23%	17µM*
Cc1ccn2c(NC(=O)c3ccccc3)c(-c3ccccc3)nc2c1	2%	3%	/	/	9%	-11%
O=C(COc1ccc(Cl)cc1)NNC(=O)c1ccccn1	6%	-9%	4%	-2%	0%	1%
Cc1ccc(-c2nc3ccccc3c(C(=O)NCc3cccs3)c2C)cc1	-1%	-7%	-12%	-3%	0%	-13%
COC(=O)c1ccccc1NC(=O)CSc1nc2ccsc2c(=O)n1CCC(C)C	/	/	/	/	/	-3%
Cc1ccc(C(=O)Nc2nc(=O)n(C)s2)cc1	3.2µM*	?	?	-4%	2.8µM*	2.1µM*
COc1ccccc1CNC(=O)C1COc2ccccc2O1 (stereo unspecified)	15%	18µM*	?	7%	-6%	?
O=C(CSc1nnnn1-c1ccccc1)c1ccco1	?	?	10%	1%	?	17µM*
CCOC(=O)C1CCN(S(=O)(=O)c2ccc(OC)c(Cl)c2)CC1	-12%	-4%	-11%	0%	-6%	-1%
CCOC(=O)[C@@H]1[C@H]2COc3ccc(Br)cc3[C@@H]2N2C(=O)N(c3ccc(C(F)(F)F)cc3)C(=O)[C@]12C	-5%	-2%	/	/	5%	0%
CCn1c(-c2sc(-c3ccccc3)nc2C)n[nH]c1=S	2%	0%	5%	-2%	-2%	-9%
CCCCOC(=O)CSc1nnc(-c2ccc(Cl)cc2Cl)o1	6%	0%	-21%	-2%	-3%	?
COc1ccccc1C(=O)NNC(=O)c1ccc(Br)cc1	19%	8%	/	/	5%	13µM*
CC1CC1C(=O)Nc1ccc(-c2ccccc2)cc1 (stereo unspecified)	3.2µM*	?	13µM*	1%	2.5µM*	9.5µM*
COC(=O)c1ccc(C(=O)Nc2ccc3nc(-c4ccncc4)[nH]c3c2)cc1	-6%	-1%	/	/	-5%	-5%
COC(=O)c1c(-c2cc(OC)c(OC)c(OC)c2)c2ccnc(OCc3ncccn3)c2c(=O)n1Cc1ccnc(C)c1	/	/	26%	-3%	/	/
Cc1ccc(CC(=O)O/N=C(\N)c2ccccn2)cc1	4.5µM*	?	/	/	?	4.8µM*
CCOC(=O)NC(=O)CSc1nc(-c2ccc(C)c(C)c2)cn1-c1ccccc1	?	?	-18%	-3%	2.2µM*	17µM*
CC(=O)c1sc(NC(=O)c2cc(S(=O)(=O)N3CCOCC3)ccc2F)nc1C	0%	0%	/	/	-8%	/

Compound activity: PubChem, National Center for Advancing Translational Sciences (NCATS)
